Among all 360,000 compounds or so, about 17,000 (4.7%) were called active. About 5% were inconclusive and are not listed. No stated cut-off is given here; in the data, active means activity change below about -50%; inconclusive means mostly about -30% to -49%; inactive means weaker than that. For the sample, actives were picked, then their nearest neighbours and some compounds at random.
On the % scale 0 is the no-effect control and ±100 the full control effect.

This test is described as follows: qHTS for Inhibitors of Inflammasome Signaling: IL-1-beta AlphaLISA Primary Screen. Conditions: THP-1 LPS/ATP IL-1B secretion, 16 h; at 57.5 µM, active compounds read low. The procedure, abridged: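 THP-1 cells pretreated 1 hr with compounds (up to 57.5 uM final), then stimulated with LPS (250 ng/mL final) plus ATP (1.25 mM final); secreted IL-1B measured by AlphaLISA after 16 hr, decreased signal indicating inhibition.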
In general terms: qHTS replaces the single test concentration by a dilution series.
For `C[C@@H]1CN([C@H](C)CO)C(=O)CCCn2cc(nn2)CO[C@H]1CN(C)S(C)(=O)=O`, the activity change is -20.6% (inactive). Turning to `O=[N+]([O-])c1ccc(N=NNc2ccc([N+](=O)[O-])cc2)cc1`, the activity change is -3.41% (inactive). In the case of `O=C(N[C@@H](Cc1ccccc1)C(=O)OCc1ccccc1)c1nc[nH]c1C(=O)NC1CCNCC1` it was -10% (inactive); in that of `O=S1(=O)CC(N2CCN(Cc3ccccc3F)CC2)CN1Cc1cn(Cc2ccccc2)nn1` (stereo unspecified), 14% (inactive); in that of `CC(C)(C)c1cc(=O)n2c(nc3ccccc32)[nH]1`, -74.5% (active).

Turning to `COc1ccc(Nc2cc(=O)oc3ccccc23)cc1`, the activity change is 34.3% (inactive).

In the case of `O=S(=O)(NCC1CCCO1)c1ccc2ccccc2c1` (stereo unspecified), the activity change was 1.02% (inactive). In the case of `COc1ccc(Cl)cc1-n1c(=S)sc2c(=O)n(-c3ccc(F)cc3)c(SCC(=O)O)nc21` it was 14.4% (inactive). Regarding `COc1ccc(/C=C2/C(=O)OCc3cc(OC)c(OC)cc32)c(OC)c1`, the activity change was -74.3% (active).

On to `CC(=O)c1c(N2CCN(c3ccc(F)cc3)CC2)nc(=S)n(-c2ccccc2)c1C`, for which the activity change was -79.7% (active). In the case of `COc1ccc(NC(=O)C(c2ccncc2)n2c(=O)c(-c3cc4ccccc4[nH]3)nc3ccccc32)cc1` (stereo unspecified), the activity change is -12% (inactive). In the case of `CCn1ccnc1CN(C)C(=O)c1cc(COc2ccc(Cl)cc2OC)on1` it was -11% (inactive); in that of `COc1ccc(Nc2cc(Sc3ccc(OC)cc3)ncn2)cc1`, -73.2% (active). In the case of `O=C(COC(=O)c1cnc(Cl)c(Cl)c1)NCc1ccco1` it was 10% (inactive); in that of `CC1(C(=O)Nc2cccc3c2CCCC3)CCN1C(=O)CCc1ccc(Cl)cc1Cl` (stereo unspecified), -9.96% (inactive). Regarding `COc1cccc(C(O)c2ncc(-c3ccc4ccccc4c3)[nH]2)c1` (stereo unspecified), the activity change is 18.2% (inactive).

Consider `c1ccc(CNc2ncnc3[nH]ncc23)cc1`, for which the activity change is 31.4% (inactive). For the compound `S=C(Nc1ccccc1)Nc1ccc2ccccc2c1`, the activity change is -11.8% (inactive). In the case of `Cc1ccc(Nc2nc(CSc3nnc(-c4ccncc4)n3-c3ccccc3C)cs2)cc1` it was -74.1% (active).

As for `Cc1nn(-c2ccccc2)c(C)c1/C=C/C(=O)OC(C)C(N)=O` (stereo unspecified), the activity change was 9.76% (inactive). For `CCn1ccnc1CN1CCCC(C(=O)c2ccc3c4c(cccc24)CC3)C1` (stereo unspecified), the activity change is -69.4% (active). Next, `CCC1OC(C2CC2)CC2=C1C(=O)OC(C)(C)O2` (stereo unspecified): 29.6% (inactive); `CC(=O)Nc1cccc(-c2ccnc3c2CC(C)(C(=O)NCc2ccccc2)O3)c1` (stereo unspecified): 92.1% (inactive). Next, `CN(C)C(CNC(=O)c1cccc(S(=O)(=O)N2CCc3ccccc3C2)c1)c1ccccc1` (stereo unspecified): -16.7% (inactive). In the case of `Cc1ccc(-c2ccc(CN3C(C)C(=O)N(Cc4cn(CCC5OCCCO5)nn4)CCS3(=O)=O)cc2)cc1` (stereo unspecified) it was -2.45% (inactive); in that of `O=C(Nc1ccc(Sc2ccc(Br)cc2)cc1)c1ccco1`, -22.6% (inactive).

On to `CCN(CC)P(=O)(Nc1ccc(SC(F)F)cc1)c1ccc(N(C)C)cc1NC(=O)c1ccco1` (stereo unspecified), for which the activity change is -50.2% (active). In the case of `CC(=O)OC1CCC2C3CCC4=C(CC(F)C(=O)C4)C3CCC12C` (stereo unspecified) it was 5.77% (inactive); in that of `CC1=CC(C)(C)Nc2ccc(OC(=O)C(Cc3ccccc3)N3C(=O)C4CCCCC4C3=O)cc21` (stereo unspecified), -94.7% (active); in that of `COc1ccc(CCN=C2SCC(=O)N2Cc2ccccc2)cc1OC`, -10.8% (inactive). In the case of `COc1ccc(C2(C)NC(=O)N(CC(=O)c3ccc4c(c3)OCO4)C2=O)cc1` (stereo unspecified) it was 6.28% (inactive); in that of `CCc1noc(C)c1C(=O)OCC(=O)c1ccc(NC(=O)CC(C)C)cc1`, 1.82% (inactive); in that of `O=S(=O)(/N=C(/Nc1ccccc1)c1ccccc1)c1cccs1`, -18.2% (inactive). Consider `CCCCn1c(-c2cccc(C)c2)nc2cc3[nH]c(=O)c(C(C)C)nc3cc21`, for which the activity change was -61% (active). In the case of `CCCCn1c(CCCNC(=O)CC)nc2ccccc21` it was 36.3% (inactive). Next, `CC(=O)NC(c1ccccc1)c1nc(-c2cccc(C(C)C)c2)cs1` (stereo unspecified): -14.5% (inactive); `CC1(C(=O)NS(=O)(=O)c2ccccc2)CCN1C(=O)C/C=C/c1ccccc1` (stereo unspecified): -5.77% (inactive). Next, `OC[C@@H]1CN(C2CCCC2)C[C@H](n2cnc3c(NC4CCC4)ncnc32)O1`: 5.5% (inactive); `CC(C)c1ccc(/C=C/C(=O)NCCCN2CCOCC2)cc1`: -1.14% (inactive). `Cc1ccc(C)c(NC(=S)NNC(=O)c2csc(C)c2)c1`: the activity change is 12.4% (inactive). Regarding `OC[C@@H]1CN(Cc2ccc3c(c2)OCO3)C[C@H](n2cnc3c(NCc4ccco4)ncnc32)O1`, the activity change was 0.259% (inactive).

Consider `COc1ccc(-c2nc3ccccc3c(=O)n2CCc2ccc(O)cc2)cc1`, for which the activity change was -13% (inactive).

Consider `O=C(/C=C/[C@H]1O[C@@H](n2ccc(=O)[nH]c2=O)[C@H](O)[C@@H]1O)NCc1ccccn1`, for which the activity change was 21.7% (inactive). Take `Cc1cc(N2CCN(c3ccc(F)cc3)CC2)n2ncnc2n1`: the activity change is -4.74% (inactive). Turning to `Cc1cccc(NC(=S)Nc2ccc(Cl)c(Cl)c2)c1`, the activity change is -89.5% (active).

Take `CN(C)CCNC(=O)c1cccc(-c2cnc3c(NC=O)cc(-c4cccc(C(F)(F)F)c4)cn23)c1`: the activity change is -107% (active). Next, `CC(=O)NCC(O)c1ccc([N+](=O)[O-])cc1` (stereo unspecified): 0.816% (inactive); `CCN(C(=O)CN1CCN(Cc2ccccc2)CC1)c1c(N)n(Cc2ccccc2)c(=O)[nH]c1=O`: 27.8% (inactive).

For the compound `CCOc1cc(/C=N/NC(=O)CN2CCCCC2)ccc1O`, the activity change was 2.69% (inactive).

As for `CC(C)(C)c1cc(P(=O)(c2ccccc2)c2ccccc2)ccc1O`, the activity change was -66.1% (active). In the case of `CC(C)CN(C(=O)Cn1c(=O)cnc2ccccc21)C1CCS(=O)(=O)C1` (stereo unspecified) it was 5.99% (inactive); in that of `CS(=O)(=O)c1cccc(-c2ccc3nncn3c2)c1`, 11.3% (inactive); in that of `C=CCn1c(CC(=O)Nc2cccc(OC)c2)nnc1SCC(=O)NC1CCCCC1`, -18.6% (inactive). In the case of `CC(C)CCOc1ccc(C(=O)Nc2cc(S(=O)(=O)N3CCOCC3)ccc2N2CCOCC2)cc1` it was -18.6% (inactive); in that of `COc1ccc(-c2c(C#N)cnc(C)c2C)c(O)c1OC`, -20.7% (inactive).

Consider `Cc1cc2nc(-c3ccc(Cl)cc3)c(Cc3cccc(F)c3)n2c(C)c1Br`, for which the activity change is 0% (inactive). Turning to `O=C(/C=C/c1c(F)cccc1Cl)Nc1nn[nH]n1`, the activity change is 19.3% (inactive). In the case of `CCOC(=O)[C@H]1[C@H]2COc3ccc(Br)cc3[C@@H]2N2C(=O)CN(C)C(=O)[C@@]12C` it was 19.3% (inactive); in that of `O=C(Nc1ccc(F)cc1)Nc1nnc([C@H]2C[C@H](O)[C@@H](CO)O2)s1`, -12.8% (inactive). In the case of `Cc1ccc(-c2csc(NCCc3nc4cc(Cl)c(Cl)cc4n3CCOCCO)n2)cc1` it was -12.6% (inactive); in that of `Cc1cc(C(=O)OCC(=O)N2c3ccccc3NC(=O)C2(C)C)c(C)n1-c1ccccc1`, -78.6% (active).
